Assay results reported in PubChem BioAssay (NCI).
About 83,000 compounds went through this panel and 20% of them were active in at least one assay; those are over-represented in the sample as a whole.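 Single-dose data. Exposure time 48 hours. Values below 10 considered active.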 The source made the active and inactive calls.

Experiments:
Test in all cases: NCI-60 one-dose screen, 48 h (100 = growth as untreated, 0 = no growth, -100 = all killed)
Details in all cases: 10 µM unless noted
[1] = test system: SK-MEL-2 melanoma
[2] = test system: EKVX NSCLC
[3] = test system: SN12C renal
[4] = test system: UO-31 renal
[5] = test system: TK-10 renal
[6] = test system: ACHN renal
[7] = test system: CAKI-1 renal
[8] = test system: A498 renal
[9] = test system: CCRF-CEM leukemia
[10] = test system: MOLT-4 leukemia

Measured: growth

c1ccc(-c2nc(N3CCOCC3)c3c4c(sc3n2)CCCCC4)nc1
active: [8] 9.92%
inactive: [1] 61.7% | [2] 50.1% | [3] 69% | [4] 35.7% | [5] 45.1% | [6] 65.1% | [7] 46.2% | [9] 79.9% | [10] 58.9%

O=C(Nc1nc(-c2ccccc2)cc(-c2ccc(Cl)cc2)n1)c1ccncc1
inactive: [1] 98.8% | [2] 82.3% | [3] 104% | [4] 70.8% | [5] 107% | [6] 97.4% | [7] 77.7% | [8] 71.5% | [9] 98.3% | [10] 93%

CC(=O)C1=C(O)C=C2Oc3c(C(=O)/C=C/c4c(Cl)cccc4Cl)c(O)c(C)c(O)c3[C@]2(C)C1=O
active: [1] -49.1% | [2] -0.577% | [3] -30.9% | [4] -28.6% | [5] -30.8% | [6] -15.3% | [7] 6.78% | [8] -72.4% | [9] -25.3% | [10] -33%

CCCCOc1ccc(NC(=O)n2nc(NC(C)=O)c3cc(NC(C)=O)ccc32)cc1
inactive: [1] 95% | [2] 68.7% | [3] 92.2% | [4] 80.9% | [5] 89.9% | [6] 95.3% | [7] 89.2% | [8] 105% | [9] 62.1% | [10] 52%

COCCOC(=O)C1=C(C)NC(=S)NC1c1ccc2c(c1)OCO2 (stereo not given)
inactive: [1] 93% | [2] 105% | [3] 104% | [4] 87.8% | [5] 104% | [6] 106% | [7] 99.8% | [8] 96.1% | [9] 104% | [10] 96.9%

CC#CC#Cc1cccc(=O)o1
inactive: [2] 20.7% | [3] 81.6% | [4] 40.7% | [5] 73.7% | [6] 68.5% | [8] 113% | [9] 11.9% | [10] 64.9%
active: [1] -47.3% | [7] 4.28%

CCCCCCNC(=O)Oc1ccc(/C(=C(\C)c2ccccc2)c2ccc(OCCN(CC)CC)cc2)cc1
inactive: [1] 86.6% | [2] 90.5% | [3] 73% | [4] 28.8% | [5] 76.1% | [6] 88.1% | [7] 77% | [8] 81.7% | [9] 40.5% | [10] 20.3%

CCN(CC)CCCC(C)NCCCNc1cccc2cccnc12 (stereo not given)
inactive: [1] 112% | [2] 101% | [3] 86.5% | [4] 72.2% | [5] 97.7% | [6] 108% | [7] 98.4% | [8] 81.8% | [9] 96.9% | [10] 94.1%

COC(=O)[C@H](C(C)C)n1c(=O)c2cc(OC)c(OC)cc2c2cnc3[nH]ccc3c21
inactive: [1] 89.7% | [2] 47.5% | [3] 43.5% | [4] 22% | [5] 51.1% | [6] 34% | [7] 30.5% | [9] 39%
active: [8] -40.3% | [10] 1.15%

O=C(Cc1ccccc1)c1ccc(Cl)cc1
inactive: [1] 99% | [2] 87.4% | [3] 89% | [4] 111% | [5] 99.5% | [6] 103% | [7] 75.2% | [8] 90.9% | [9] 99.1% | [10] 84.2%

S=c1[nH]nc(CSc2ncnc3c2c(-c2ccccc2)cn3-c2ccc(Cl)cc2)o1
inactive: [1] 105% | [2] 92% | [3] 92.8% | [4] 73% | [5] 114% | [6] 92.7% | [7] 76.2% | [8] 94.7% | [9] 90.2% | [10] 98.1%

COc1ccc(/C=C/C(=O)c2ccc(NC(=O)c3cc4cc5ccccc5nc4s3)cc2)cc1OC
inactive: [1] 103% | [2] 94.6% | [3] 98.1% | [4] 88.5% | [5] 126% | [6] 102% | [7] 98% | [8] 83.1% | [9] 104% | [10] 114%

Cn1c2ccccc2c2c3c(c4c5ccccc5[nH]c4c21)C(=O)N(N)C3=O
inactive: [1] 99.7% | [2] 77.3% | [3] 52.2% | [4] 34.8% | [5] 82.5% | [6] 14.2% | [7] 30.7% | [8] 60% | [9] 26.4% | [10] 21.1%

Cc1cc2cc3cc(C)c(N(C)C)cc3[n+](C)c2cc1N(C)C
inactive: [2] 52% | [3] 10.7% | [4] 62.1% | [6] 43.8% | [7] 47.2% | [8] 56.9% | [9] 13% | [10] 33.9%
active: [1] -22% | [5] -17.4%

O=c1cc(-c2ccccc2)[nH]c2ccccc12
inactive: [1] 55.8% | [2] 50.5% | [3] 91.6% | [4] 46.6% | [5] 11.4% | [6] 48.8% | [7] 47.4% | [8] 47.6% | [9] 15.2% | [10] 32%

CCC(=O)Oc1ccc(/C(=C(\C)c2ccccc2)c2ccc(OCCN(CC)CC)cc2)cc1
inactive: [1] 108% | [2] 103% | [3] 84.5% | [4] 63.3% | [5] 87.4% | [6] 94.8% | [7] 100% | [8] 99.9% | [9] 77.8% | [10] 66.4%

CCOC(=O)C(CC)n1c(=O)c2cc(OC)c(OC)cc2c2cnc3[nH]ccc3c21 (stereo not given)
active: [8] -9.97%
inactive: [1] 103% | [2] 76.4% | [3] 64.9% | [4] 37% | [5] 74.2% | [6] 61.8% | [7] 59% | [9] 81.1% | [10] 53.6%

O=c1[nH]c(-c2ccccn2)nc2sc3c(c12)CCCCC3
inactive: [1] 74.4% | [2] 32.8% | [3] 51.2% | [4] 32.6% | [5] 49.5% | [6] 36.2% | [7] 38.5% | [8] 59.4% | [9] 26.7% | [10] 32.1%

Fc1ccc(Cc2ccc(F)cc2)cc1
inactive: [1] 111% | [2] 105% | [3] 95.7% | [4] 79.7% | [5] 101% | [6] 104% | [7] 94.8% | [8] 99.7% | [9] 107% | [10] 94.5%

c1ccc2sc(SCCCn3ccnc3)nc2c1
inactive: [1] 68.7% | [2] 90.5% | [3] 84.2% | [4] 84.9% | [5] 84.2% | [6] 100% | [7] 98% | [8] 80.6% | [9] 81.6% | [10] 95.6%

C[C@]12C[C@@H](c3ccoc3)OC(=O)[C@@H]1CC[C@]1(C)[C@@H]2CC[C@@H](O)[C@]1(C)O
inactive: [1] 74.7% | [2] 57.5% | [3] 64.1% | [4] 75.5% | [5] 65% | [6] 76.1% | [7] 88.2% | [8] 19.8% | [9] 69.3% | [10] 67.3%

CCC(=O)OCc1cccc(OC)c1
inactive: [1] 111% | [2] 91.3% | [3] 99% | [4] 92.9% | [5] 119% | [6] 93% | [7] 73.6% | [8] 102% | [9] 73.3% | [10] 87.9%

O=C(Nc1ccc(CN2CCOCC2)cc1)c1[nH]ncc1Nc1ncnc2sccc12
inactive: [2] 13.4% | [3] 10.4% | [7] 13.2%
active: [1] 2.93% | [4] 8.4% | [5] 8.06% | [6] 2.49% | [8] -36.8% | [9] 5.37% | [10] -2.6%

COc1cnc2c(c1)C(=O)c1c-2n(CCCN2CCN(C)CC2)c(=O)c2cc([N+](=O)[O-])ccc12
active: [1] -14.2% | [2] -43.8% | [3] -57.7% | [4] -86.6% | [5] -89.7% | [6] -94.5% | [7] -91.4% | [8] -95.9% | [9] -27.3% | [10] -23.2%

CS(=O)CCCCCN=C=S (stereo not given)
inactive: [2] 12.8%
active: [1] 6.73% | [3] -17% | [4] 1.81% | [5] -27.7% | [6] -45.5% | [7] -15.3% | [8] -25.9% | [9] -7.32% | [10] -13%

COc1ccc(S(=O)(=O)NCCNc2nccc(-c3c(-c4cccc(N)c4)nc4sccn34)n2)cc1
inactive: [1] 108% | [2] 95.4% | [3] 95.7% | [4] 83.2% | [5] 115% | [6] 95.3% | [7] 93.8% | [8] 91.6% | [9] 101% | [10] 99%

COc1cccc(-c2nc3sccn3c2-c2ccnc(NCCCNS(=O)(=O)c3ccc(Cl)cc3)c2)c1
inactive: [1] 45.3% | [2] 47.8% | [3] 41.1% | [4] 11.9% | [5] 83.1% | [6] 36.3% | [7] 32.6% | [8] 38.7% | [9] 23.2% | [10] 21.6%
